# FLuc modulator = qHTS profiling assay for firefly luciferase inhibitor/activator using purifed enzyme and Km concentrations of substrates (counterscreen for miR-21 project). AID 588342, 2011. Potency, µM (highest dose often 57.5 µM), for inactives: at the highest dose activity change, negative = inhibition, actives largely listed as inhibitors. hit rate 6.9% among 360,000. purified FLuc, Km substrates, luminescence inhibition;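 note: plate controls were vehicle for no effect and reference inhibitor for full effect; nearly all actives have a fitted effect of over 55% in size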
# Target sequence (P08659 whole entry, looked up): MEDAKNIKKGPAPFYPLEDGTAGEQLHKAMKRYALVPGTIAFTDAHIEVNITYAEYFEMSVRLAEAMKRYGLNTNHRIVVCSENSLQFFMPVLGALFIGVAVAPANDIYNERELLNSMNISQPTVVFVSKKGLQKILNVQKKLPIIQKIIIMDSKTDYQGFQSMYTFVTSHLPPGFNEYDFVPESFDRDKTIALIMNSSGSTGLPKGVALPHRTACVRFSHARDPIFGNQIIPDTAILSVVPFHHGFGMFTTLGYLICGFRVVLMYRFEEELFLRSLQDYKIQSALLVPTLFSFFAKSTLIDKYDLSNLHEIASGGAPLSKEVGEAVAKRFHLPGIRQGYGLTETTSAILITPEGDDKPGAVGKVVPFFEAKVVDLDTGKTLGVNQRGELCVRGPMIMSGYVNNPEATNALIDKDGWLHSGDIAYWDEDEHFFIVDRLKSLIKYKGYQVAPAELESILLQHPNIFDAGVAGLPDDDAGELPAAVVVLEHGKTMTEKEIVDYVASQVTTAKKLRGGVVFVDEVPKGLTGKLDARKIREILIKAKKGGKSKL
#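 Biochemical qHTS of compounds, final roughly 60 µM downward over six points, against 10 nM purified firefly luciferase using Km concentrations of substrates (10 uM D-luciferin, 10 uM ATP) in Tris acetate pH 7.5 buffer; luminescence output.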
# SMN2 splice enh = qHTS Assay for Enhancers of SMN2 Splice Variant Expression; HEK293 SMN2-luciferase splicing reporter, luminescence, 30-36 h; Potency, µM (series often up to 46.1 µM), for the others: top-dose activity change, positive = activation, most hits filed as activators; hit rate 2.8% among 210,000; note: % of control where 0% means no effect; nearly all actives have a fitted effect of over 55% in size
#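 qHTS luciferase splicing reporter: luminescence rises when SMN2 exon 7 is included in transfected HEK293 cells. Compound exposure lasted 30-36 h at 37C, with 4.5 mM final sodium butyrate as control, followed by a ONE-Glo read.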
# NPC1 promoter act = qHTS Assay for NPC1 Promoter Activators; hit rate 2.4% among 320,000; Huh7 NPC1 promoter luciferase reporter, 24 h; Potency, µM (top dose mostly 9.22 µM), without a hit: at the top dose activation, usual class: activators; AID 485313, 2010; note: % of control where 0% means no effect; nearly all actives have a fitted effect of over 60% in size
#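 Compounds in DMSO were transferred onto Huh7 NPC1-luciferase reporter cells pre-incubated 2 h; after 24 h at 37 °C, Amplite reagent was dispensed and luminescence recorded 10 min later.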
# ELG1 genotoxic = qHTS screen for small molecules that induce genotoxicity in human embryonic kidney (HEK293T) cells expressing luciferase-tagged ELG1; hit rate 1.3% among 330,000; Potency, µM (top dose mostly 46 µM), inactives show at the highest dose activity change, positive = activation, most hits filed as activators; HEK293T ELG1-luciferase reporter, luminescence, 16 h; note: % of control where 0% means no effect; nearly all actives have a fitted effect of over 60% in size
#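 Reporter readout depends on ELG1 protein level, which increases with genetic stress. After 16 hr compound exposure at 37 °C, luciferase activity was quantified using ONE-Glo.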
# Rab9 prom act = qHTS Assay for Rab9 Promoter Activators; Huh7 Rab9 promoter-luciferase reporter, luminescence, 24 h; Potency, µM (doses to about 9.22 µM), inactives show at the highest dose activation, negative = inhibition, most hits filed as activators; hit rate 2.8% among 320,000; AID 485297, 2010; note: % of control where 0% means no effect; nearly all actives have a fitted effect of over 60% in size
#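 Steps: seed 1500 Huh7 Rab9-luc cells per well, rest 2 h at 37 °C; add compound in DMSO; incubate 24 h; add luciferase reagent, 10 min ambient; read luminescence.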
# * hit, by the source's call; ? = inconclusive; / = no result given; [ ] = remark or other dose. Shown are actives, neighbours in structure and some others; about 7.4% of the full set was active somewhere. Calls come from the whole dose curve; as a rule, active = well fitted curve in the direction sought with a large enough effect; inconclusive = small, poorly fitted or top-dose-only effect, or another doubt; inactive = no such curve, though single readings can be large; an effect the other way counts as inactive or inconclusive. Potency is the fitted concentration of half-maximal effect.
SMILES,FLuc modulator,SMN2 splice enh,NPC1 promoter act,ELG1 genotoxic,Rab9 prom act
O=C(N/N=C/C=C/c1ccccc1)c1ccccn1,17µM*,/,?,?,3.5µM*
CN1CCN(C(=O)c2cc(-c3cccc(Cl)c3)on2)CC1,?,/,?,11%,6.3µM*
CC(C)c1ccc(OCC(=O)Nc2ccc(OC(F)(F)F)cc2)cc1,1%,/,1%,-1%,-1%
Cn1cnnc1SCC(=O)Nc1ccc2nc(SCc3ccccc3Cl)sc2c1,17µM*,-13%,16%,5%,26%
CCc1ccc(S(=O)(=O)Nc2ccc(-c3ccc(N4CCCC4)nn3)cc2)cc1,1%,/,/,/,/
O=C(Nc1ccc2c(c1)OCO2)N1CCN(S(=O)(=O)c2ccc(Cl)cc2)CC1,1%,-9%,-2%,-11%,-4%
O=C(O)c1ccc(NC(=O)C2CC=CCC2C(=O)O)cc1 (configuration not stated),2%,7%,-2%,1%,-1%
COc1cc(N)c(Cl)cc1C(=O)OCC(=O)N1CCc2ccccc21,2%,/,2%,1%,-5%
Cc1ccnc(NC(=O)COc2ccc3oc4c(c3c2)CCCC4)c1,4.3µM*,-21%,17%,?,5%
COc1ccc(CCNc2ncnc3c2cnn3-c2ccc(F)cc2)cc1,-16%,/,/,/,/
Cc1cc(C)n2nc(-c3ccc(Cl)cc3)nc2n1,15µM*,16µM*,/,/,/
Cc1cc(C)cc(NC(=O)Cn2nnc(C(=O)Nc3cc(C)cc(C)c3)c2N)c1,-2%,-26%,/,/,/
O=C(N/N=C/C(Cl)=C\c1ccccc1)c1cccs1,2.7µM*,/,2.5µM*,?,2µM*
CCCN(CC(=O)Nc1ccccc1C)C(=O)c1ccc2ccccc2n1,2%,/,-6%,0%,3%
Fc1cccc(/C=N/Nc2ncnc3nc[nH]c23)c1,19µM*,10µM*,?,-2%,3.5µM*
O=C(Cc1ccc(F)cc1)OCC(=O)N1CCN(S(=O)(=O)c2ccc(Cl)cc2)CC1,-1%,/,-3%,0%,0%
O=C(O)c1cc(S(=O)(=O)O)cc(Nc2c3ccccc3nc3ccccc23)c1O,8.5µM*,/,4%,-4%,-5%
CCOC(=O)c1cnc(-c2ccccc2)nc1N,9.5µM*,7.1µM*,2.8µM*,3.3µM*,2µM*
O=C(CSc1nnc(NC(=O)c2ccc3c(c2)OCO3)s1)NCc1ccco1,0.76µM*,4µM*,1.1µM*,?,0.71µM*
CN(C)/C=C/C(=O)c1ccc(-c2ccc(Cl)cc2Cl)o1,9.5µM*,?,?,?,4.5µM*
O=C(NCCN1CCOCC1)c1cc(-c2ccc(F)cc2)on1,-1%,-22%,12%,10%,19%
CCOC(=O)c1cccc(COC(=O)c2cccc(-c3nnc(-c4ccccc4)o3)c2)c1,11µM*,3.5µM*,2µM*,?,1.3µM*
CCOc1ccc(C(=O)Nc2ccc(CN3CCOCC3)cc2)cc1Br,13µM*,/,1%,-6%,4%
CCOc1ccc(CCNC(=O)c2ccc(Cn3c(=O)c4cccn4c4cccnc43)cc2)cc1,-5%,/,/,/,/
Nc1c(C(=O)Nc2ccc3c(c2)OCCO3)nnn1Cc1ccc(Cl)cc1,?,/,2.2µM*,?,0.89µM*
SMILES,FLuc modulator,SMN2 splice enh,NPC1 promoter act,ELG1 genotoxic,Rab9 prom act
CNC(=O)c1c(NC(=O)C2=COCCO2)sc2c1CCCC2,17µM*,/,2%,17%,5%
CCCCNC(=O)CSc1nc(N)c(C(=O)Nc2ccc(OC)cc2)s1,17µM*,/,26%,10%,28%
O=C(Cc1ccc(-c2ccccc2)cc1)NCCS(=O)(=O)N1CCN(c2cccc(Cl)c2)CC1,2%,/,/,/,/
Cn1c(/C(C#N)=C/c2cccc(O)c2)nc2ccccc21,13µM*,?,28%,?,?
O=C(Nc1ccc(-c2nc3ncccc3o2)cc1)c1ccc(Br)o1,-8%,19%,8%,4%,27%
Cc1ccc(-n2nnc(-c3cc4ccccc4nc3Cl)n2)cc1,6µM*,/,?,?,4.5µM*
CCCCN1C(=O)c2ccc(C(=O)Nc3ccccc3N3CCOCC3)cc2C1=O,-10%,-6%,-4%,-5%,-2%
COc1ccc(/C=C/C(=O)Oc2ccc(C)cc2)cc1,12µM*,/,-3%,-1%,10%
O=[N+]([O-])c1cc(C(F)(F)F)ccc1NCCOc1ccccc1,13µM*,?,?,?,?
CCNc1nc2c(c(=O)[nH]c(=O)n2C)n1Cc1ccc(F)cc1,2%,?,0%,23µM*,-2%
COc1cccc(C(=O)Nc2cccc(OCC(=O)c3ccccc3)c2)c1,12µM*,-17%,2%,-15%,2%
CC(=O)Cc1nsc(NC(=O)c2ccc(-c3ccccc3Cl)o2)n1,11µM*,11µM*,4%,?,8%
CN1C(C(=O)NCc2ccc(OC(F)(F)F)cc2)CC2Cn3c(nc4ccccc43)C21 (configuration not stated),-1%,/,?,0%,-1%
CC1CCN(c2ccc(C(=O)NCc3cccs3)cn2)CC1,24µM*,15%,?,?,?
Cc1ccc(-n2c(C)nn(CCOc3ccccc3)c2=O)cc1,?,11µM*,?,?,3.2µM*
Cc1cccc(CNc2ncnc3ccc(-c4ccc5c(ccn5C)c4)cc23)c1,?,/,-3%,/,-5%
CCCSc1nnc(NC(=O)c2ccco2)s1,?,11µM*,29%,?,?
Cc1cccc(NC(=O)COc2ccc(Br)cc2)n1,24µM*,-10%,14%,14%,11%
CCCCS(=O)(=O)N1C2=NC(C(=O)OC)=C(C(=O)OC)[C@@H]3Nc4ccccc4[C@]23C[C@H]1C(=O)OC,/,0%[9.22 µM],/,/,/
O=[N+]([O-])c1cc([N+](=O)[O-])c(Oc2cccnc2Br)cc1NN1CCCCC1,5%,/,16%,/,?
Cc1onc(-c2ccccc2Cl)c1C(=O)Nc1nnc(-c2ccc(Cl)cc2Cl)s1,?,0%,2%,-18%,-2%
COc1cc2ccccc2cc1C(=O)Nc1cccc(-c2nc3cc(C)c(C)cc3o2)c1,1.2µM*,-2%,/,/,/
CCCCC(=O)Nc1cccc(NC(=O)c2ccc3c(c2)OCO3)c1,19µM*,?,3%,0%,2%
COc1cc(C2=CN(Cc3ccccc3)CCC2=O)cc(OC)c1OC,/,/,/,10%,/
CC1CCN(Cc2c(O)ccc3c(=O)c(-c4ccc(Cl)cc4)c(C(F)(F)F)oc23)CC1,0%,-3%,/,/,/
FC(F)(F)Oc1ccccc1-c1nnc(-c2cccc(C(F)(F)F)c2)o1,-3%,/,0%,-1%,-5%
CCOC(=O)CC(=O)Nc1nc2ccccc2s1,-16%,3%,1%,?,4%
O=C(N1CCOCC1)N1CCN(c2nc(-c3ccc(F)cc3)cs2)CC1,11µM*,0%,0%,-2%,1%
O/N=C/c1ccn(-c2ccc(Br)cc2)c1,24µM*,10%,25%,-1%,14%

# Assay outcomes as filed in PubChem.
